Only some compounds are listed: those with a hit (about 6.8% of all), similar ones and a draw of the others.
T cruzi growth-1 – inhibitors of T. cruzi proliferation; T. cruzi beta-gal in NIH3T3, GalScreen luminescence, 90 h; 77,000 compounds, 5.9% hits; inhibition, % at 8.34 µM;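 active means mean inhibition above about 93%, with at least 55% of replicates each passing it, limit read from the data, passing the limit was not always enough; inconclusive means only one of those two conditions holds; inactive means neither condition holds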
C diff HTS – inhibitors of Clostridium difficile growth | Clostridium difficile clinical isolate growth, OD600, 24 h; active compounds read low | growth activity, negative = inhibition, % at 16 µg/mL (by protocol) | 86,000 compounds, 0.25% hits | AID 1259249;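 active means mean growth activity at or below -80% and every replicate also at or below -80%; inconclusive means mean at or below -80% but some replicate above -80%; inactive means mean growth activity above -80%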
Pf Dd2 growth – inhibitors of Plasmodium falciparum Dd2 growth. P. falciparum Dd2 growth, SYBR Green, 72 h; active compounds read low. activity change, % at 10 µM. 94,000 compounds, 2.3% hits. AID 1159554; in the data active means activity change below about -80%; inconclusive means no clear call, values can overlap the other calls
T cruzi growth-2 – blocks T. cruzi growth in NIH3T3 host cells; 5,600 compounds, 72% hits; inhibition, % at 8.35 µM; shares compounds with T cruzi growth-1; T. cruzi beta-gal in NIH3T3, GalScreen luminescence, 90 h;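 active means mean replicate inhibition above about 95% and at least 55% of replicates individually reaching it, limit read from the data; inconclusive means only one of the two criteria is met; inactive means neither criterion is met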
T cruzi growth-3 – Trypanosoma cruzi proliferation inhibition; 5,600 compounds, 21% hits; inhibition, % at 2.09 µM; AID 651740; shares compounds with T cruzi growth-1; T. cruzi beta-gal in NIH3T3, GalScreen luminescence, 90 h;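 active means mean inhibition above about 95%, with at least 55% of replicates also reaching it, limit read from the data; inconclusive means meets just one of the two conditions; inactive means meets neither condition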
NIH3T3 tox – cytotoxicity in mouse NIH/3T3 fibroblasts; NIH/3T3 viability, CellTiter-Glo ATP luminescence, 90 h; 5,600 compounds, 14% hits; cytotoxicity (signal decrease), % at 8.35 µM; shares compounds with T cruzi growth-1;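 active means mean signal decrease across replicates above about 35% based on untreated-well scatter, with enough replicates individually passing, limit read from the data; inconclusive means no rule stated though some were filed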
3T3 cytotox 2 – NIH/3T3 (mouse) viability loss | shares compounds with T cruzi growth-1 | NIH/3T3 viability, CellTiter-Glo ATP luminescence, 90 h | inhibition, % at 24.9 µM | 5,600 compounds, 56% hits | AID 651744;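 active means mean loss of cell viability signal at or above a set limit, and enough replicates individually reaching it; inconclusive means meets only the mean limit or only the replicate share; inactive means meets neither condition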
Large screens that a line does not name were inactive (follow-up assays come after a bar, where shown).

O=C([C@@H]1[C@@H](CO)[C@@H]2Cn3c(ccc(C4=CCCCC4)c3=O)[C@H]1N2)N1CCC(Cc2ccccc2)CC1	T cruzi growth-1 100 | T cruzi growth-2 inactive | T cruzi growth-3 inactive | NIH3T3 tox inactive | 3T3 cytotox 2 inactive
O=C(C[C@H]1CC[C@@H](NS(=O)(=O)c2ccc(F)cc2)[C@H](CO)O1)NC1CCC1	T cruzi growth-1 118.6 | T cruzi growth-2 inactive | T cruzi growth-3 inactive | NIH3T3 tox inactive | 3T3 cytotox 2 inactive
CN(C)C(=O)c1ccc(-c2ccc3c(c2)[C@@H]2[C@@H](CCN2C(=O)C2CCOCC2)[C@H](CO)N3C)cc1	T cruzi growth-1 97 | T cruzi growth-2 106 | T cruzi growth-3 inactive | NIH3T3 tox inactive | 3T3 cytotox 2 inactive
Cc1ccc(S(=O)(=O)N[C@H]2CC[C@H](CC(=O)NCCc3ccncc3)O[C@H]2CO)cc1	none
C[C@@H]1CN([C@@H](C)CO)C(=O)c2cc(NS(=O)(=O)c3ccccc3)ccc2O[C@@H](C)CCCCO[C@@H]1CN(C)C(=O)Nc1ccc(C(F)(F)F)cc1	T cruzi growth-1 inconclusive | T cruzi growth-2 104 | T cruzi growth-3 inactive | NIH3T3 tox inactive | 3T3 cytotox 2 43
C[C@@H]1CCCCO[C@@H](CN(C)C(=O)Nc2ccc3c(c2)OCO3)[C@@H](C)CN([C@H](C)CO)C(=O)c2cc(NC(=O)Nc3cccc4ccccc34)ccc2O1	none
C[C@H](CO)N1C[C@H](C)[C@H](CN(C)S(=O)(=O)c2ccc(Cl)cc2)OCCCC[C@H](C)Oc2ccc(NC(=O)Nc3ccc(F)cc3)cc2C1=O	none
C[C@@H]1CN([C@H](C)CO)C(=O)c2cc(NS(C)(=O)=O)ccc2O[C@@H](C)CCCCO[C@@H]1CN(C)C(=O)CCCN(C)C	T cruzi growth-1 100 | T cruzi growth-2 inactive | T cruzi growth-3 inactive | NIH3T3 tox inactive | 3T3 cytotox 2 inactive
C[C@@H]1CN([C@H](C)CO)S(=O)(=O)c2ccc(-c3ccccc3F)cc2O[C@H]1CN(C)Cc1cccnc1	none
C[C@H]1CN([C@@H](C)CO)S(=O)(=O)c2ccc(-c3ccc(F)cc3)cc2O[C@@H]1CN(C)C(=O)Nc1ccc(F)cc1	T cruzi growth-1 119 (no result: C diff HTS) | T cruzi growth-2 103 | T cruzi growth-3 inactive | NIH3T3 tox inactive | 3T3 cytotox 2 58
C[C@@H]1CCCCO[C@@H](CN(C)S(=O)(=O)c2ccc(Cl)cc2)[C@H](C)CN([C@H](C)CO)C(=O)c2cc(NS(=O)(=O)c3ccc(Cl)cc3)ccc2O1	none
Cc1ccc(-c2cnc3c(c2)C(=O)N([C@@H](C)CO)C[C@H](C)[C@H](CN(C)Cc2ccccc2F)O3)cc1	T cruzi growth-1 100 | T cruzi growth-2 107 | T cruzi growth-3 inactive | NIH3T3 tox inactive | 3T3 cytotox 2 44
COc1ccc(S(=O)(=O)Nc2ccc3c(c2)CC(=O)N([C@@H](C)CO)C[C@@H](C)[C@H](CN(C)S(C)(=O)=O)O3)cc1	none
O=C(C[C@H]1CC[C@H]2[C@@H](COC[C@@H](O)CN2C(=O)c2ccccc2)O1)N1CCOCC1	none
C[C@H](NC(=O)[C@H]1[C@H](CO)[C@H]2Cn3c(cccc3=O)[C@@H]1N2Cc1ccncc1)c1ccccc1	none
COCCNC(=O)C[C@H]1C=C[C@H](NS(=O)(=O)c2ccc(C)cc2)[C@@H](CO)O1	none (no result: T cruzi growth-1)
COc1ccc2c3c([nH]c2c1)[C@@H](CO)N(Cc1nccs1)CC31CCN(Cc2cccnc2)CC1	none (no result: T cruzi growth-1)
C[C@H](CO)N1C[C@H](C)[C@H](CN(C)Cc2ccncc2)Oc2cc(-c3ccccc3)ccc2S1(=O)=O	T cruzi growth-1 95 (no result: C diff HTS) | T cruzi growth-2 105 | T cruzi growth-3 99 | NIH3T3 tox inactive | 3T3 cytotox 2 40
C[C@H]1CN([C@@H](C)CO)C(=O)c2cccc(NC(=O)c3cnccn3)c2O[C@H]1CN(C)Cc1ccc(C(=O)Nc2ccccc2N)cc1	none (no result: T cruzi growth-1)

Bioassay records from PubChem BioAssay.
